Experimental findings from publication PMC7862700, “An all-to-all approach to the identification of sequence-specific readers for epigenetic DNA modifications on cytosine” are described below.

Common to all, as to test: DAPPL (digital affinity profiling via proximity ligation, sequencing); 10 mM Tris-HCl pH 7.5, 50 mM NaCl, 1 mM DTT, 4% glycerol, room temperature, 30 min; GST-TFs on glutathione beads, 16-mer random dsDNA library, 0.1% formaldehyde crosslink after washing; high values mean tight binding
One test deals with T1, FLI1 (Homo sapiens, UniProt Q01543 1-452).
T1 sequence: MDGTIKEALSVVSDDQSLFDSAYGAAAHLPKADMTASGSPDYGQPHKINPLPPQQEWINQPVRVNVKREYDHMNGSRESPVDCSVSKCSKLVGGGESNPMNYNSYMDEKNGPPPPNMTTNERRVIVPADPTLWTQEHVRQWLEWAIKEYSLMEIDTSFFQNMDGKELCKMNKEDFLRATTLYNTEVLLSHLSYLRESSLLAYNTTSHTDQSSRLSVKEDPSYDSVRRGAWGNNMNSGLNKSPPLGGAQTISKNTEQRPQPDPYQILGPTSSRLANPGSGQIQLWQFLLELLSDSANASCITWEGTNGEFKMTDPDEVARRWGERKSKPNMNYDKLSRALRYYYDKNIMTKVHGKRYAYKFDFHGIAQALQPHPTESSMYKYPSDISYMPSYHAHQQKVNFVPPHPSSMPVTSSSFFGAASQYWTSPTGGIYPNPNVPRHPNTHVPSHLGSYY
Particulars: protein: recombinant; tags: N-terminal GST; dsDNA, one strand shown. The gist of the method:
(§1)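 Beads coated with glutathione captured GST-fused human transcription factors that had been expressed in yeast, and the factors were then given DNA barcodes and pooled with a tag-only sample. The pools were incubated with 200 nmole of a random double-stranded 16-mer DNA library in Tris/NaCl/DTT/glycerol buffer for 30 min at room temperature, washed, crosslinked with 0.1% formaldehyde and proximity-ligated with BsaI/T4 ligase at 37 °C for 1 h. PCR amplification and Illumina NextSeq500 sequencing came last. Binding signal is each hexamer's read frequency for a factor divided by its frequency for the tag-only sample.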

The next test concerns the target T2, GABPA (Homo sapiens, UniProt Q06546 1-454).
T2 sequence: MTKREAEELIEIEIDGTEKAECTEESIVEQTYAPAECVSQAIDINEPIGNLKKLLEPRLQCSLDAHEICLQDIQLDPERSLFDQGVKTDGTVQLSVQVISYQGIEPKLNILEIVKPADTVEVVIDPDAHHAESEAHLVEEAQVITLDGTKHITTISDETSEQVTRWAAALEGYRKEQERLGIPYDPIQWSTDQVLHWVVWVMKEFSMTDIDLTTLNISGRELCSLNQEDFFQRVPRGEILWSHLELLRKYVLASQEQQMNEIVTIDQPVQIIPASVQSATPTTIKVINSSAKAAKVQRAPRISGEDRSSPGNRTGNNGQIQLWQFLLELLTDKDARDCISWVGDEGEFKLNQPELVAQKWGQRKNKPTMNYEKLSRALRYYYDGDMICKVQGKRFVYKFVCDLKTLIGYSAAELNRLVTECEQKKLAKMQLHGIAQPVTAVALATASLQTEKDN
Particulars: protein: recombinant; tags: N-terminal GST; dsDNA, one strand shown. The gist of the method: as §1

The target in the next test is T3, ERG (Homo sapiens, UniProt P11308 1-479).
T3 sequence: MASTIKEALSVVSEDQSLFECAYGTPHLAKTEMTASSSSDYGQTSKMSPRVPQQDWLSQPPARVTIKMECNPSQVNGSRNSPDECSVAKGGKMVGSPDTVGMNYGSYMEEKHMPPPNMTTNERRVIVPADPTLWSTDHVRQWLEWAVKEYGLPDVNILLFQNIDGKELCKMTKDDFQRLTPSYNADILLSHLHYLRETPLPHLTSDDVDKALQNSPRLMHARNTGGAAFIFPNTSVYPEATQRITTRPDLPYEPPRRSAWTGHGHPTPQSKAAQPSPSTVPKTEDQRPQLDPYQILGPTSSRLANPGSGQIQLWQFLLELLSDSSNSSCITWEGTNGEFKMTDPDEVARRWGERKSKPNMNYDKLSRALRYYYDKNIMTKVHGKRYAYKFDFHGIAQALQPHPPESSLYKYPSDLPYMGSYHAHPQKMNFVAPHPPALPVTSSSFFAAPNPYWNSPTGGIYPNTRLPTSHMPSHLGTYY
To be noted: protein: recombinant; tags: N-terminal GST; dsDNA, one strand shown. The gist of the method: as §1

The next test addresses ETV5 (Homo sapiens, UniProt P41161 1-510). To be noted: protein: recombinant; tags: N-terminal GST; dsDNA, one strand shown. The gist of the method: as §1
Another test has as its target HSF1 (Homo sapiens, UniProt Q00613 1-529). Particulars: protein: recombinant; tags: N-terminal GST; chain copies: 3; dsDNA, one strand shown. The gist of the method: as §1
For the next test, the target named is T4, SPIC (Homo sapiens, UniProt Q8N5J4 1-248).
T4 sequence: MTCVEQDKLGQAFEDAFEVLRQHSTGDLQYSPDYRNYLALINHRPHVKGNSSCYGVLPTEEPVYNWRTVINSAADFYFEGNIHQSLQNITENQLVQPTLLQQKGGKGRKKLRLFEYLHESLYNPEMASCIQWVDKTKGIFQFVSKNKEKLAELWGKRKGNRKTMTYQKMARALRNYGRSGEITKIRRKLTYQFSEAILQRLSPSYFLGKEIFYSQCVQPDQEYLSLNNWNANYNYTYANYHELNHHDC
To be noted: protein: recombinant; tags: N-terminal GST; dsDNA, one strand shown. The gist of the method:
as §1

The next test deals with ELF4 (Homo sapiens, UniProt Q99607 1-663). Particulars: protein: recombinant; tags: N-terminal GST; dsDNA, one strand shown. The gist of the method: as §1
A further test concerns the target T5, ELK4 (Homo sapiens, UniProt P28324-2 1-405).
T5 sequence: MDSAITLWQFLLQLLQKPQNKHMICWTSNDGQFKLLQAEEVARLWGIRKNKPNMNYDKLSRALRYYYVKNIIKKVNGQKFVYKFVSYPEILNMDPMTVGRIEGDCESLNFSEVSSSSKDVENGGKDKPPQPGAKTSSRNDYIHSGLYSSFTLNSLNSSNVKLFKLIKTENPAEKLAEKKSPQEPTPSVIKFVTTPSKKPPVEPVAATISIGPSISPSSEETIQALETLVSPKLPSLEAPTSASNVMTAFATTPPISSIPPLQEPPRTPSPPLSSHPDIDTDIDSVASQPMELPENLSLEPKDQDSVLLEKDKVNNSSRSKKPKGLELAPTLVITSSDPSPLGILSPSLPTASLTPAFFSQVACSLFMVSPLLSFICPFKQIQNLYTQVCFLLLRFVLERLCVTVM
To be noted: protein: recombinant; tags: N-terminal GST; dsDNA, one strand shown. The gist of the method:
as §1

Another test addresses T6, ETV2 (Homo sapiens, UniProt O00321 1-342).
T6 sequence: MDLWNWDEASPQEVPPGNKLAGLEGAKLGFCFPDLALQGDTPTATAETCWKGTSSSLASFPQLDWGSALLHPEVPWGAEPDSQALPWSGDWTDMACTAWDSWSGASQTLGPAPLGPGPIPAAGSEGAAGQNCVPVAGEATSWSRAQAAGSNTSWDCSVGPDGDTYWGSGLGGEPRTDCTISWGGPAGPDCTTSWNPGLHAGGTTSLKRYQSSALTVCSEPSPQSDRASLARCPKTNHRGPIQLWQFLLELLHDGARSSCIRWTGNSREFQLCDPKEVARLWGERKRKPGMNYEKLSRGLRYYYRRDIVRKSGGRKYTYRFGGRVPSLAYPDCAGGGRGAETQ
Particulars: protein: recombinant; tags: N-terminal GST; dsDNA, one strand shown. The gist of the method:
as §1

The target in a further test is T7, ELF3 (Homo sapiens, UniProt P78545 1-371).
T7 sequence: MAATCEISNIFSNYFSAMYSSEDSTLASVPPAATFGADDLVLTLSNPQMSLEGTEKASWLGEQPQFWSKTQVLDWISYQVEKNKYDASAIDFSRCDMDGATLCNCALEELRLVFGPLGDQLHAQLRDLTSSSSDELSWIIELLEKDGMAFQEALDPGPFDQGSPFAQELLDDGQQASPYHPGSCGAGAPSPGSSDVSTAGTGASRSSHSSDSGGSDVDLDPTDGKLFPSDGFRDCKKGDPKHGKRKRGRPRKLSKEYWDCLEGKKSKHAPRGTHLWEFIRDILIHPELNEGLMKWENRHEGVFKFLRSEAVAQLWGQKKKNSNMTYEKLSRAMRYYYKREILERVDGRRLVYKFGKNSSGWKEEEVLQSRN
To be noted: protein: recombinant; tags: N-terminal GST; dsDNA, one strand shown. The gist of the method:
as §1

The target of the next test is CRX (Homo sapiens, UniProt O43186 1-299). Particulars: protein: recombinant; tags: N-terminal GST; dsDNA, one strand shown. The gist of the method:
as §1

The target in a further test is ETV1 (Homo sapiens, UniProt P50549 1-477). Particulars: protein: recombinant; tags: N-terminal GST; dsDNA, one strand shown. The gist of the method: as §1
Sequence of ETV1 (P50549 whole entry): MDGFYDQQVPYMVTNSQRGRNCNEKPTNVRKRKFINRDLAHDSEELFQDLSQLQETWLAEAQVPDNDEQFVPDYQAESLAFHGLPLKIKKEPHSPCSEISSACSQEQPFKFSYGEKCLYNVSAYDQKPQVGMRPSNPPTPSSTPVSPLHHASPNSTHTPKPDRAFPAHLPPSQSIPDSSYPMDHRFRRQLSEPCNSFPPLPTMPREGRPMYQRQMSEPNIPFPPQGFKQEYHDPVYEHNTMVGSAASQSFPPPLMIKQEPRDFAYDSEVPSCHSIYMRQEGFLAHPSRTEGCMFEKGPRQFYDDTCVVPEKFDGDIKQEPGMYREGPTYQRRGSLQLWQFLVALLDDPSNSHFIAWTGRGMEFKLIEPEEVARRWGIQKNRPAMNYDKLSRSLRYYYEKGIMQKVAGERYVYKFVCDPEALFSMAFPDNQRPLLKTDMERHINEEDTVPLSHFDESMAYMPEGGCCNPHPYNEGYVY

Sequence of CRX (O43186 whole entry): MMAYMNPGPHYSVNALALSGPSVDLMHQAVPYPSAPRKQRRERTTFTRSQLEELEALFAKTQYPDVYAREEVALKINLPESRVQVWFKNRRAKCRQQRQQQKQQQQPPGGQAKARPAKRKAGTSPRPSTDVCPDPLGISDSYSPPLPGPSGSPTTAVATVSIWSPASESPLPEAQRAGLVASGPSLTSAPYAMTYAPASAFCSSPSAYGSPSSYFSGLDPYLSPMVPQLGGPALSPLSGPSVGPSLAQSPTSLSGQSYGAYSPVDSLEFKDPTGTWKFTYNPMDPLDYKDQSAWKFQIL
Sequence of HSF1 (Q00613 whole entry): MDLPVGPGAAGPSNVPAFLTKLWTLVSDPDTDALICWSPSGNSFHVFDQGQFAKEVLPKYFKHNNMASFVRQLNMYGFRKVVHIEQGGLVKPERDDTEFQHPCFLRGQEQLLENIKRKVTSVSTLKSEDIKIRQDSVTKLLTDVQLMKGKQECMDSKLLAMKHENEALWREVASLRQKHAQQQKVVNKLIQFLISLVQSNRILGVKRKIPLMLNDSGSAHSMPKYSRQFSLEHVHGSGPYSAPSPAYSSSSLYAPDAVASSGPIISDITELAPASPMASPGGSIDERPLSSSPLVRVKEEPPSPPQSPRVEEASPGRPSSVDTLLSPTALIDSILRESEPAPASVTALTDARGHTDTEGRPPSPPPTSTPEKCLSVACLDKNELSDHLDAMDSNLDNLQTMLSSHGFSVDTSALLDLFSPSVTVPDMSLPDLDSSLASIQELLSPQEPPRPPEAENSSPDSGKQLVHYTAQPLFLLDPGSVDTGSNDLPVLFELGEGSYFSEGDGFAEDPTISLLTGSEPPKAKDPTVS
Sequence of ELF4 (Q99607 whole entry): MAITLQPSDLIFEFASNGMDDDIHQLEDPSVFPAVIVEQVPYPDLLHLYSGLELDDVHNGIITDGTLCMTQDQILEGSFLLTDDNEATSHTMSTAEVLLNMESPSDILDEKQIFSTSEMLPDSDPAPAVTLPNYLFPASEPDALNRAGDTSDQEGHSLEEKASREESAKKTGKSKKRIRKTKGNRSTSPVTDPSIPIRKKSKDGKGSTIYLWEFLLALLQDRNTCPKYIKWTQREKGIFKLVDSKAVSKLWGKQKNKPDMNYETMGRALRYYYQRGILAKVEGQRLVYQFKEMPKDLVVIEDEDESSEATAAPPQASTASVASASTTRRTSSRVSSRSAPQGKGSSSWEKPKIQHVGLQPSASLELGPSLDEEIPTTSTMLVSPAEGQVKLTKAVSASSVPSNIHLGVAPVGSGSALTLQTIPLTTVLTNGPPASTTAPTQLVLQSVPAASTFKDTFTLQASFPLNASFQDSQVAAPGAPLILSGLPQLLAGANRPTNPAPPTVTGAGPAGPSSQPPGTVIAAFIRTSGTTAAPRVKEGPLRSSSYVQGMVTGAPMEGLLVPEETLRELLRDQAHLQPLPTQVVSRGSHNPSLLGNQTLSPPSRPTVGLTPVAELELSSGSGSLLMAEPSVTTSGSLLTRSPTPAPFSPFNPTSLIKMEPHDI
Sequence of ETV5 (P41161 whole entry): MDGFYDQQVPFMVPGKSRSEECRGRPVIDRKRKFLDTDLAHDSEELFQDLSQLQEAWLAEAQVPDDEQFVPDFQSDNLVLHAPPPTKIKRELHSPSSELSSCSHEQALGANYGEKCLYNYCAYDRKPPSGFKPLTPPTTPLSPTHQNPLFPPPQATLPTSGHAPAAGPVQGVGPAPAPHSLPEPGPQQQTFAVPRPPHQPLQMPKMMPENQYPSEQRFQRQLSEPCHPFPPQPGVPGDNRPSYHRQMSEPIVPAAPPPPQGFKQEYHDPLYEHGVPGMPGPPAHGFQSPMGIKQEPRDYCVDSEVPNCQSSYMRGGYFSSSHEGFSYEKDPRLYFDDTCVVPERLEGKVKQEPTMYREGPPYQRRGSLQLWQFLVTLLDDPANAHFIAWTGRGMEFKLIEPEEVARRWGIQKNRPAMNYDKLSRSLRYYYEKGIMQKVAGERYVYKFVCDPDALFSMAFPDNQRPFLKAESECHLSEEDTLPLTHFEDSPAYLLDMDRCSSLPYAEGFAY

For the sequence ATCGTT, the binding signal with FLI1 is 1.08 fold enrichment (6-mer frequency, TF over GST control); in the test with GABPA it was 1.01 fold enrichment (6-mer frequency, TF over GST control); with ERG it was 1.02 fold enrichment (6-mer frequency, TF over GST control); with ETV5, 1 fold enrichment (6-mer frequency, TF over GST control); with HSF1, 1.02 fold enrichment (6-mer frequency, TF over GST control); in the test with SPIC, 1.03 fold enrichment (6-mer frequency, TF over GST control). Besides, the binding signal with ELF4 was 1.04 fold enrichment (6-mer frequency, TF over GST control); with ELK4 it was 1.12 fold enrichment (6-mer frequency, TF over GST control); in the test with ETV2, 1.13 fold enrichment (6-mer frequency, TF over GST control); with ELF3, 1.03 fold enrichment (6-mer frequency, TF over GST control); with CRX, 1.14 fold enrichment (6-mer frequency, TF over GST control); in the test with ETV1, 1.06 fold enrichment (6-mer frequency, TF over GST control).
